# According to PubChem BioAssay (Tox21):
# Values without a mark were called inactive. Results filed as inconclusive are left out. A call without a number means that no potency is given here. Activity calls are given as the source filed them. Unless noted, the call rests on the fitted dose curve; in most records, active means well fitted curve in the direction sought with a large enough effect in the repeat runs; inconclusive means weak or mixed curves; inactive means no such curve, though single readings can be large; an effect the other way counts as inactive or inconclusive.
# Assays:
# [1] = A CellTox Green Cytotoxicity Assay to monitor cytotoxicity in HepG2 cells - 0 hour (AID 1224882); further: nearly all actives have a fitted effect of over 35% in size
# Procedure, shortened: (§1)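 First, HepG2 cells (600/well) mixed with reagent were plated; second, after 5 h at 37 C they received compounds via pintool; third, fluorescence was measured at 0 h through 40 h at 8 h intervals.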
# [2] = A CellTox Green Cytotoxicity Assay to monitor cytotoxicity in HepG2 cells - 32 hour (AID 1224883); further: nearly all actives have a fitted effect of over 50% in size
# Procedure, shortened: as §1
# [3] = A CellTox Green Cytotoxicity Assay to monitor cytotoxicity in HEK293 cells - 8 hour (AID 1224884); further: nearly all actives have a fitted effect of over 35% in size
# Procedure, shortened: (§2)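 Dead-cell fluorescence measured kinetically: asymmetric cyanine dye, HEK293, 600 cells/well, 5 h settle, 23 nL cpd/DMSO, 37 C, reads 0–40 h every 8 h.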
# [4] = qHTS RealTime-Glo MT Cell Viability Assay in HepG2 cells - 16 hour (AID 1224885); further: nearly all actives have a fitted effect of over 50% in size
# Procedure, shortened: (§3)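 qHTS, HepG2, 600 cells/well, RealTime-Glo (NanoLuc + prosubstrate) added with cells; 5 h preincubation; DMSO compound addition; 37 C; luminescence at 0/8/16/24/32/40 h.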
# [5] = qHTS RealTime-Glo MT Cell Viability Assay in HEK293 cells - 24 hour (AID 1224886); further: top concentration of the series differs between compounds; nearly all actives have a fitted effect of over 50% in size
# Procedure, shortened: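 Assay medium contained NanoLuc luciferase plus cell-permeant prosubstrate, added with HEK293 cells at 600 cells/well. After 5 h at 37 C/5% CO2 compounds were added; plates stayed at 37 C for 40 h with serial luminescence reads.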
# [6] = qHTS RealTime-Glo MT Cell Viability Assay in HEK293 cells - 8 hour (AID 1224887); further: top concentration of the series differs between compounds; nearly all actives have a fitted effect of over 50% in size
# Procedure, shortened: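 600 HEK293 cells per well, dispensed already mixed with RealTime-Glo MT reagents. Compound dosing came 5 h later. The same wells were read for luminescence at 0, 8, 16, 24, 32 and 40 h of exposure at 37 C.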
# [7] = A CellTox Green Cytotoxicity Assay to monitor cytotoxicity in HEK293 cells - 16 hour (AID 1224888); further: nearly all actives have a fitted effect of over 35% in size
# Procedure, shortened: as §2
# [8] = qHTS RealTime-Glo MT Cell Viability Assay in HepG2 cells - 0 hour (AID 1224889); further: nearly all actives have a fitted effect of over 50% in size; further: potency means the concentration at half of the fitted maximal effect
# Procedure, shortened: as §3
# [9] = A CellTox Green Cytotoxicity Assay to monitor cytotoxicity in HepG2 cells - 8 hour (AID 1224890); further: nearly all actives have a fitted effect of over 45% in size
# Procedure, shortened: as §1
# [10] = qHTS assay to identify small molecule antagonists of the androgen receptor (AR) signaling pathway using the MDA cell line in the presence of 0.5 nM R1881 - cell viability counter screen (AID 1259242); further: nearly all actives have a fitted effect of over 45% in size
# Procedure, shortened: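 qHTS format. MDA-kb2 (MMTV-luc, AR/GR responsive) + cpd + 0.5 nM R1881 final, 16 hr 37C/0% CO2 → CellTiter-Fluor 30 min → fluorescence intensity.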
# [11] = biological target: Estrogen receptor (Homo sapiens) (UniProt P03372); experiment: qHTS assay to identify small molecule antagonists of the estrogen receptor alpha (ER-alpha) signaling pathway using the BG1 cell line in the presence of 0.1 nM 17-beta-estradiol (AID 1259244); further: nearly all actives have a fitted effect of over 50% in size
# Chain of Estrogen receptor (Homo sapiens) (P03372 whole entry, looked up): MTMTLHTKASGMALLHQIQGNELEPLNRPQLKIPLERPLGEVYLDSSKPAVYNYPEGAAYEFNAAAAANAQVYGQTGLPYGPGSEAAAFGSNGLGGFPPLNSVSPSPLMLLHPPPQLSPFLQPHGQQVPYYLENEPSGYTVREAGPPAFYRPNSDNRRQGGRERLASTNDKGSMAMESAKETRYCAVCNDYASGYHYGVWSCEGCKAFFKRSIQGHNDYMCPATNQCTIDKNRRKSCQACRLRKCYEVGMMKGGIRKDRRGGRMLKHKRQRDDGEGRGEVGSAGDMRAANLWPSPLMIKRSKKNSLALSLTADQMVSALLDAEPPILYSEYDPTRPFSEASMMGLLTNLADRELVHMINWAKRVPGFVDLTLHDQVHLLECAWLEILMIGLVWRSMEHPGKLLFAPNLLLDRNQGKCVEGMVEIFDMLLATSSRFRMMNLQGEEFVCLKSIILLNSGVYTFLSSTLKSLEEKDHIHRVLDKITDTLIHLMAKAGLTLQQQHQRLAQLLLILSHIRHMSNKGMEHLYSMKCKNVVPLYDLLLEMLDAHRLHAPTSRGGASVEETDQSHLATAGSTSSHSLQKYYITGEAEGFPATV
# Procedure, shortened: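 Reporter is a stably transfected luciferase under four estrogen responsive elements in VM7Luc4E2 cells expressing native full-length ER-alpha; inhibition of 0.1 nM (final) 17beta-estradiol-driven signal over 22 h is read by luminescence.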
# [12] = qHTS assay to identify small molecule HDAC inhibitors (AID 1259364);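 further: wild-type HCT-116 cells with endogenous class I/II HDAC activity; top concentration of the series differs between compounds; nearly all actives have a fitted effect of over 45% in size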
# Procedure, shortened: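 Quantitative high-throughput format: overnight-seeded HCT-116 cells got compounds for 2 hr at 37C; HDAC-Glo I/II reagent added, 30 min RT, luminescence measured.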
# [13] = qHTS assay to identify small molecule HDAC inhibitors - cell viability counter screen (AID 1259365)
# Procedure, shortened: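 After overnight seeding at 1,500 cells per well, wild-type HCT-116 cultures took up compounds in DMSO for 2hr at 37 C. Viable cell content came from luminescence with CellTiter-Glo.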
# [14] = qHTS assay to identify small molecule agonists of the sonic hedgehog signaling (Shh) pathway - cell viability counter screen (AID 1259366); further: nearly all actives have a fitted effect of over 50% in size
# Procedure, shortened: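 Same-well cytotoxicity read. Gli1-Luc reporter 3T3 cells; compounds 24hr, 37C/5% CO2; CellTiter-Fluor fluorescence.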
# [15] = qHTS assay to identify small molecule antagonists of the sonic hedgehog signaling (Shh) pathway - cell viability counter screen (AID 1259367); further: nearly all actives have a fitted effect of over 55% in size
# Procedure, shortened: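 Viability was read by CellTiter-Fluor fluorescence in the same wells, reagent added 23 hr into compound treatment and incubated 1 hr at 37C. The 3T3 Gli1-Luc reporter cells (2,000/well) received conditioned medium after compound and ran 24 hr.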
# [16] = qHTS assay to identify small molecule agonists of the sonic hedgehog signaling (Shh) pathway (AID 1259368; calls by dose curve;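 further: NIH/3T3-derived 3T3Gli1-Luc cells carrying a stable Gli1-driven firefly luciferase reporter; series mostly up to about 92 µM; nearly all actives have a fitted effect of over 15% in size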)
# Procedure, shortened: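 Quantitative high-throughput format using a Gli1-driven firefly luciferase reporter line derived from NIH/3T3 cells. After a 24 hr compound treatment at 37 C and 5% CO2, luminescence reported Gli1 response element activity.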
# [17] = qHTS assay to identify small molecule antagonists of the sonic hedgehog signaling (Shh) pathway (AID 1259369; calls by dose curve; further: nearly all actives have a fitted effect of over 45% in size; further: potency means the concentration at half of the fitted maximal effect)
# Procedure, shortened: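 Stable Gli1-Luc reporter NIH/3T3 clone; quantitative HTS in stimulated mode with conditioned medium. Luminescence measured after 24hr compound treatment at 37 C.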
# [18] = qHTS assay to identify small molecule antagonists of the estrogen receptor alpha (ER-alpha) signaling pathway using the BG1 cell line in the presence of 0.1 nM 17-beta-estradiol - cell viability counter screen (AID 1259241); further: nearly all actives have a fitted effect of over 40% in size
# Procedure, shortened: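 Estradiol-stimulated (0.1 nM) VM7Luc4E2 cells exposed to compounds 22 hr; viability measured by fluorescence of cleaved CellTiter-Fluor substrate after 30 min.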
# [19] = qHTS assay to identify small molecule phospholipidosis (PLD) inducers (AID 1259344; active means well fitted curve in the direction sought with a large enough effect; an effect the other way counts as inactive or inconclusive)
# Procedure, shortened: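 Phospholipid accumulation was scored by imaging: fixed, Hoechst-counterstained HepG2 cells stained with LipidTOX Red after 24 h compound exposure at 37 C. Read-outs were pit count and pit intensity per well or per cell, with amiodarone and DMSO controls.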
# [20] = biological target: Androgen receptor (Homo sapiens) (UniProt P10275); experiment: qHTS assay to identify small molecule antagonists of the androgen receptor (AR) signaling pathway using the MDA cell line in the presence of 0.5 nM R1881 (AID 1259243); further: nearly all actives have a fitted effect of over 50% in size
# Chain of Androgen receptor (Homo sapiens) (P10275 whole entry, looked up): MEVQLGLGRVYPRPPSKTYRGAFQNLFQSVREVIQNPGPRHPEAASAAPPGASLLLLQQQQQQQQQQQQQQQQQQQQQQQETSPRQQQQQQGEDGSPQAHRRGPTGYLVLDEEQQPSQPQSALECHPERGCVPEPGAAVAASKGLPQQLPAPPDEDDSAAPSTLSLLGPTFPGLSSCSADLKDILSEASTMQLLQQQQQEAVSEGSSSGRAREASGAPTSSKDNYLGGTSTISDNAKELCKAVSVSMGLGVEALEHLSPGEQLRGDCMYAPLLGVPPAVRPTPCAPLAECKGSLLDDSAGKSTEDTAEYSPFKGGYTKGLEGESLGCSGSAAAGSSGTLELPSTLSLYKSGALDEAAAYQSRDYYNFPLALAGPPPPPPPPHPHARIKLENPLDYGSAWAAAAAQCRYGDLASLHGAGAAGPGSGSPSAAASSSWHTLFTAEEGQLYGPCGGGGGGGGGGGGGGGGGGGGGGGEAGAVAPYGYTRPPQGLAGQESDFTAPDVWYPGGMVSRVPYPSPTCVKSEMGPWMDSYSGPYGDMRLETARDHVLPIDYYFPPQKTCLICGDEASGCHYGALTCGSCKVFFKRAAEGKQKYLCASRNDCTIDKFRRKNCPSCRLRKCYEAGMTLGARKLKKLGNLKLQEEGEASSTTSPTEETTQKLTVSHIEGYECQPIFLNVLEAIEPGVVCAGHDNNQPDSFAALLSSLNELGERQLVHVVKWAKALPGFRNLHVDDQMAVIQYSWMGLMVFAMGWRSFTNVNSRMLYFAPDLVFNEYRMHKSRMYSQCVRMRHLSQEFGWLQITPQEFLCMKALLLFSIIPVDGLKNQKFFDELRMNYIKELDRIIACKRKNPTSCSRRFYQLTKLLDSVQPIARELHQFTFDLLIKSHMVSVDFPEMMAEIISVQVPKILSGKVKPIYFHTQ
# Procedure, shortened: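 Antagonist mode quantitative HTS in MDA-kb2 MMTV-luciferase cells, agonist R1881 at 0.5 nM final, 16 hr exposure at 37C and 0% CO2, luminescent detection.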
compound,measurement,setting,value
CCOC(=O)c1cccnc1,Potency,[1],inactive
same,Potency,[2],inactive
same,Potency,[3],inactive
same,Potency,[4],inactive
same,Potency,[5],inactive
same,Potency,[6],inactive
same,Potency,[7],inactive
same,Potency,[8],inactive
same,Potency,[9],inactive
same,Potency,[10],inactive
same,Potency,[11],inactive
same,Potency,[12],inactive
same,Potency,[13],inactive
same,Potency,[14],inactive
same,Potency,[15],inactive
same,outcome,[16],inactive
same,Potency,[17],inactive
COCCCN1CCC(NC(=O)c2cc(Cl)c(N)c3c2OCC3)CC1,Potency,[1],inactive
same,Potency,[2],inactive
same,Potency,[3],inactive
same,Potency,[4],inactive
same,Potency,[5],inactive
same,Potency,[6],inactive
same,Potency,[7],inactive
same,Potency,[8],inactive
same,Potency,[9],inactive
same,Potency,[18],inactive
same,Potency,[10],inactive
same,Potency,[12],inactive
same,Potency,[13],inactive
same,Potency,[14],inactive
same,Potency,[15],inactive
same,outcome,[16],inactive
same,Potency,[17],inactive
NCC(=O)CCC(=O)O,Potency,[1],inactive
same,Potency,[2],inactive
same,Potency,[3],inactive
same,Potency,[4],inactive
same,Potency,[5],inactive
same,Potency,[6],inactive
same,Potency,[7],inactive
same,Potency,[8],inactive
same,Potency,[9],inactive
same,Potency,[10],inactive
same,Potency,[11],inactive
same,Potency,[19],inactive
same,Potency,[12],inactive
same,Potency,[13],inactive
same,Potency,[14],inactive
same,Potency,[15],inactive
same,outcome,[16],inactive
same,Potency,[17],inactive
CC(C)(CO)[N+](=O)[O-],Potency,[1],inactive
same,Potency,[2],inactive
same,Potency,[3],inactive
same,Potency,[4],inactive
same,Potency,[5],inactive
same,Potency,[6],inactive
same,Potency,[7],inactive
same,Potency,[8],inactive
same,Potency,[9],inactive
same,Potency,[18],inactive
same,Potency,[10],inactive
same,Potency,[12],inactive
same,Potency,[13],inactive
same,Potency,[14],inactive
same,Potency,[15],inactive
same,outcome,[16],inactive
same,Potency,[17],inactive
CCCCC(=O)OCC(=O)[C@H]1[C@H](C)C[C@H]2[C@@H]3C[C@H](F)C4=CC(=O)C=C[C@]4(C)[C@@]3(F)[C@@H](O)C[C@@]21C,Potency,[1],inactive
same,Potency,[2],inactive
same,Potency,[3],inactive
same,Potency,[4],inactive
same,Potency,[5],inactive
same,Potency,[6],inactive
same,Potency,[7],inactive
same,Potency,[8],952 nM (active)
same,Potency,[9],inactive
same,Potency,[10],inactive
same,Potency,[11],inactive
same,PLD induction,[19],-1.62% [at 7.66 µM]
same,Potency,[12],inactive
same,Potency,[13],inactive
same,Potency,[14],inactive
same,Potency,[15],inactive
same,outcome,[16],inactive
same,Potency,[17],inactive
NCCCN1CCOCC1,Potency,[1],inactive
same,Potency,[2],inactive
same,Potency,[3],inactive
same,Potency,[4],inactive
same,Potency,[5],inactive
same,Potency,[6],inactive
same,Potency,[7],inactive
same,Potency,[8],inactive
same,Potency,[9],inactive
same,Potency,[10],inactive
same,Potency,[20],inactive
same,Potency,[11],inactive
same,Potency,[12],inactive
same,Potency,[13],inactive
same,Potency,[14],inactive
same,outcome,[16],inactive
same,Potency,[17],inactive
O=C(O)c1ccccc1Cl,Potency,[1],inactive
same,Potency,[2],inactive
same,Potency,[3],inactive
same,Potency,[4],inactive
same,Potency,[5],inactive
same,Potency,[6],inactive
same,Potency,[7],inactive
same,Potency,[8],inactive
same,Potency,[9],inactive
same,Potency,[18],inactive
same,Potency,[10],inactive
same,Potency,[12],inactive
same,Potency,[13],inactive
same,Potency,[14],inactive
same,Potency,[15],inactive
same,outcome,[16],inactive
same,Potency,[17],inactive
O=C(O)CC(=O)C(=O)O,Potency,[1],inactive
same,Potency,[2],inactive
same,Potency,[3],inactive
same,Potency,[4],inactive
same,Potency,[5],inactive
same,Potency,[6],inactive
same,Potency,[7],inactive
same,Potency,[8],inactive
same,Potency,[9],inactive
same,Potency,[18],inactive
same,Potency,[10],inactive
same,Potency,[13],inactive
same,Potency,[14],inactive
same,outcome,[16],inactive
same,Potency,[17],54.6 µM (active)
CN(C)CCN(Cc1ccc(Cl)cc1)c1ccccn1,Potency,[1],inactive
same,Potency,[2],inactive
same,Potency,[3],inactive
same,Potency,[4],inactive
same,Potency,[5],inactive
same,Potency,[6],inactive
same,Potency,[7],inactive
same,Potency,[8],inactive
same,Potency,[9],inactive
same,Potency,[10],inactive
same,PLD induction,[19],-3.78% [at 0.137 µM]
same,Potency,[12],inactive
same,Potency,[13],inactive
same,outcome,[16],inactive
Nc1ncn([C@H]2C[C@H](O)[C@@H](CO)O2)c(=O)n1,Potency,[1],inactive
same,Potency,[2],inactive
same,Potency,[3],inactive
same,Potency,[4],inactive
same,Potency,[5],inactive
same,Potency,[6],inactive
same,Potency,[7],inactive
same,Potency,[8],inactive
same,Potency,[9],inactive
same,Potency,[18],inactive
same,Potency,[10],inactive
same,Potency,[12],inactive
same,Potency,[13],inactive
same,Potency,[14],inactive
same,Potency,[15],inactive
same,outcome,[16],inactive
same,Potency,[17],inactive
C#Cc1cccc(Nc2ncnc3cc(OCCOC)c(OCCOC)cc23)c1,Potency,[1],inactive
same,Potency,[2],inactive
same,Potency,[3],inactive
same,Potency,[4],inactive
same,Potency,[5],inactive
same,Potency,[6],inactive
same,Potency,[7],inactive
same,Potency,[8],inactive
same,Potency,[9],inactive
same,Potency,[18],inactive
same,Potency,[10],inactive
same,Potency,[11],inactive
same,Potency,[12],inactive
same,Potency,[13],inactive
same,outcome,[16],inactive
CC(=O)[O][Al][O]C(C)=O,Potency,[1],inactive
same,Potency,[2],inactive
same,Potency,[3],inactive
same,Potency,[4],inactive
same,Potency,[5],inactive
same,Potency,[6],inactive
same,Potency,[7],inactive
same,Potency,[8],inactive
same,Potency,[9],inactive
same,Potency,[18],inactive
same,Potency,[10],inactive
same,Potency,[12],inactive
same,Potency,[13],inactive
same,Potency,[14],inactive
same,outcome,[16],inactive
same,Potency,[17],inactive
CC1=CC=C(C(C)C)CC1,Potency,[1],inactive
same,Potency,[2],inactive
same,Potency,[3],inactive
same,Potency,[4],inactive
same,Potency,[5],inactive
same,Potency,[6],inactive
same,Potency,[7],inactive
same,Potency,[8],inactive
same,Potency,[9],inactive
same,Potency,[10],inactive
same,Potency,[11],inactive
same,Potency,[12],inactive
same,Potency,[13],inactive
same,Potency,[14],inactive
same,outcome,[16],inactive
same,Potency,[17],inactive
O=C(O)C1(C(=O)O)CCC1.[NH2-].[NH2-].[Pt+2],Potency,[1],inactive
same,Potency,[2],inactive
same,Potency,[3],inactive
same,Potency,[4],inactive
same,Potency,[5],inactive
same,Potency,[6],inactive
same,Potency,[7],inactive
same,Potency,[8],inactive
same,Potency,[9],inactive
same,Potency,[18],inactive
same,Potency,[10],inactive
same,Potency,[11],inactive
same,Potency,[12],inactive
same,Potency,[13],inactive
same,Potency,[14],inactive
same,Potency,[15],inactive
same,outcome,[16],inactive
same,Potency,[17],inactive
